From PubChem
YopH PTP inh – blocks Yersinia enterocolitica YopH tyrosine phosphatase; fluorescence Ex485/Em525; inhibition, % (no concentration beside the values); 0.16% of 140,000 active; in the data active means inhibition above about 50%
RmlC RmlD mix – RmlC/RmlD inhibition, mixture screen | RmlC/RmlD coupled enzyme inhibition, 384-well mixture HTS | inhibition, % at 5.5 µM | 0.39% of 110,000 active | AID 1532; in the data active means inhibition above about 30%, passing the limit was not always enough
RmlCD fluor art – RmlC/RmlD fluorescence artifact, counter-screen | shares compounds with RmlC RmlD mix | RmlC/RmlD assay fluorescence artifact counter-screen | calls only | 96% of 360 active | AID 1696; call rule not given here;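 further: compound alone with no enzyme and no substrates present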
* marks the source's active call; other numbers are inactive results. Only some compounds are listed: those with a hit (about 0.41% of all), similar ones and a draw of the others.

Screening C=CCOC(=O)C1=C(C)NC(SCC(=O)NC(=O)OCC)=C(C#N)C1c1cccnc1 (centres undefined) returned YopH PTP inh -20, RmlC RmlD mix 30* and RmlCD fluor art active.
CN(C(=O)C1CCCO1)c1nnc(-c2ccccn2)s1 (centres undefined) was read as YopH PTP inh -40, RmlC RmlD mix 162* and RmlCD fluor art active.
`CC1CN(C(=O)c2cc3c(=O)n4ccccc4nc3s2)CC(C)O1` (centres undefined) gave YopH PTP inh 3, RmlC RmlD mix 53* and RmlCD fluor art active.
Screening C=CCCCCCCCCC(=O)NN returned YopH PTP inh 2 and RmlC RmlD mix 12.
`CCCc1cc(-n2cnc3ccccc32)n2c(nc3ccccc32)c1C#N` gave YopH PTP inh -19 and RmlC RmlD mix 12.
`COc1ccc(N2CCN(Cc3cc(=O)oc4cc(-c5ccccc5)c(O)cc34)CC2)cc1` gave YopH PTP inh 0 and RmlC RmlD mix 7.
Screening CCOC(=O)c1cccc(NC(=O)c2ccc(N(C)C)cc2)c1 returned YopH PTP inh -19.
For CCOc1ccc(C(=O)NC(=S)NC2CCCC2)cc1[N+](=O)[O-] the results were YopH PTP inh -24.
`COc1ccc(-c2nc(C#N)c(N3CCOCC3)o2)cc1OC` gave YopH PTP inh -22 and RmlC RmlD mix 26.
O/N=C1\CCCC\C1=C/c1ccccc1 was read as YopH PTP inh -37.
CSCC[C@H](NC(=O)C1CCN(S(=O)(=O)c2ccc(C)cc2)CC1)C(=O)NC1CCS(=O)(=O)C1 (some centres undefined) was read as YopH PTP inh -18.
N#Cc1ccccc1Cn1cc(/C=C/[N+](=O)[O-])c2ccccc21 was read as YopH PTP inh 19.
`CC1=CC(c2ccccc2)n2nc(NS(=O)(=O)c3ccc(C)cc3)nc2N1` (centres undefined) gave YopH PTP inh -49, RmlC RmlD mix 54* and RmlCD fluor art active.
For CC(=O)[C@@H]1[C@@H](C(=O)c2ccc(C)cc2)[C@]2(C(=O)Nc3ccccc32)[C@H]2C=Cc3cc(F)ccc3N12 the results were YopH PTP inh 27.
`CC1CN(C(=O)c2cc3c(s2)CCC3)CC(C)O1` (centres undefined) gave YopH PTP inh -36 and RmlC RmlD mix -12.
For CC(C)CCNC(=O)c1cc(-c2ccco2)nc2ccccc12 the results were YopH PTP inh 4 and RmlC RmlD mix 69.
`CCCCOCCCn1c(N)c(C(=O)OCCOC)c2nc3ccccc3nc21` gave YopH PTP inh -4, RmlC RmlD mix 57* and RmlCD fluor art active.
Screening Cc1cccc(-n2c(SCc3ccc(C#N)cc3)nnc2-c2c[nH]c3ccccc23)c1 returned YopH PTP inh -11.
Screening Cc1occc(=O)c1OC(=O)Nc1ccc(Cl)c(Cl)c1 returned YopH PTP inh -11.
`CCOc1ccc(NC(=O)c2cc3cc4ccc(OC)cc4nc3o2)cc1` gave YopH PTP inh -27, RmlC RmlD mix 105* and RmlCD fluor art active.
`COCCNC(=O)/C(C#N)=C1\N=C(N)c2ccccc21` gave YopH PTP inh -3.
Screening CCN(CC)CCOC(=O)c1ccc(NC(=O)C(C)NC(=O)C23CC4CC(CC(C4)C2)C3)cc1 (centres undefined) returned YopH PTP inh -20.
For O=C(Nc1ccc2oc(-c3ccc4ccccc4c3)nc2c1)c1ccc2c(c1)OCCO2 the results were YopH PTP inh -4, RmlC RmlD mix 36* and RmlCD fluor art active.
`COc1ccccc1Oc1c(C)oc2c(CN(C)C)c(O)ccc2c1=O` gave YopH PTP inh 2.
For COc1ccc(-c2nc(C#N)c(N3CCC(C(N)=O)CC3)o2)cc1OC the results were YopH PTP inh -8, RmlC RmlD mix 41* and RmlCD fluor art active.
Screening Cc1ccc(C(=O)O)cc1N=Cc1cc(Br)cc(Br)c1O returned YopH PTP inh -24 and RmlCD fluor art active.
`COc1ccc2c3c(c(=O)oc2c1OCC(N)=O)CCCC3` gave YopH PTP inh -16, RmlC RmlD mix 32* and RmlCD fluor art active.
Screening CCCCCC(=O)Cc1cc(O)cc2c1C(=O)Oc1cc(O)c(C(=O)O)c(CCCCC)c1O2 returned RmlC RmlD mix 2.
For CCOC(=O)CC(=O)CSc1nc2c(cc1C#N)CCCCC2 the results were YopH PTP inh -41 and RmlC RmlD mix 76.
`COC(=O)c1nn(-c2ccc3c(c2)OCO3)cc1O` gave YopH PTP inh -14 and RmlC RmlD mix -2.
CCOC(=O)CC(=O)CSc1nc(C)cc(C)c1C#N was read as YopH PTP inh -4, RmlC RmlD mix 110* and RmlCD fluor art active.
Screening Cc1cc(=O)oc2cc(NS(=O)(=O)c3ccccc3)ccc12 returned RmlCD fluor art active.
Cc1nc(C(=O)NCc2ccccc2)sc1C1(C)CC(c2ccccc2)=NO1 (centres undefined) was read as RmlC RmlD mix -10.
O=C(NCCNCCO)C1(C(F)(F)F)C/C(=C\CCO)CCCO1 (centres undefined) was read as RmlC RmlD mix 4.
For COC(=O)c1nn(-c2ccc3c(c2)CCN3C(C)=O)cc1O the results were YopH PTP inh -148, RmlC RmlD mix 41* and RmlCD fluor art active.
`CCOc1cccc2cc(-c3csc(NC(=O)CCC(=O)N4CCC(C)CC4)n3)c(=O)oc12` gave YopH PTP inh 13, RmlC RmlD mix active and RmlCD fluor art active.
For COC1=C(Nc2ccc(OC)cc2)C(=O)c2ccccc2C1=O the results were YopH PTP inh -19.
For O=C(Nc1ccc2oc(-c3ccncc3)nc2c1)c1cccs1 the results were YopH PTP inh 3 and RmlC RmlD mix 0.
Screening CC(C)OC(=O)CC(=O)CSc1nc2c(cc1C#N)CCCCC2 returned YopH PTP inh 17, RmlC RmlD mix active and RmlCD fluor art active.
Screening COCCCn1cnc2oc3nc4ccccc4nc3c2c1=O returned YopH PTP inh -11, RmlC RmlD mix 50* and RmlCD fluor art active.
`COC(=O)CSc1nc2cc(C)ccc2cc1C#N` gave YopH PTP inh -15 and RmlC RmlD mix 6.
`CCC(=O)Nc1cc(C(=O)OCC(=O)c2ccccc2)ccc1C` gave YopH PTP inh -31.
O=C(Nc1c2c(nc3ccccc13)CCCC2)c1cccc([N+](=O)[O-])c1 was read as YopH PTP inh -22.
Cc1ccc(NC(=S)NN(C)c2cc(C)nc(C)n2)cc1 was read as YopH PTP inh -14.
